Screening data deposited in PubChem by Broad Institute.
Vif inh: blocks HIV Vif function. hit rate 0.35% among 340,000. AID 602346. HEK293T cells, Vif self-association by quenched fluorescence, imaging, 24 h. inhibition, % at 7.49 µM; in the data active means inhibition above about 50%, passing the limit was not always enough
esBAF inh: SWI/SNF esBAF complex inhibition; mouse ES cells, Bmi1-luciferase knock-in reporter, 24 h; 100% = twice the neutral-well signal; reporter increase, % at 12.5 µM; hit rate 2% among 350,000; AID 602393; in the data active means activation above about 40%;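 further: 0% = median of the plate's neutral control wells and 100% = double that signal; a rise in the Bmi1 reporter signal indicates esBAF inhibition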
MITF act: activators of MITF-driven TRPM1 promoter activity in SK-MEL-5 cells | SK-MEL-5 TRPM1-promoter luciferase, 24 h; % of positive control, neutral wells = 0 | activation, % at 12.5 µM | hit rate 0.75% among 300,000;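 active means mean activation of at least 80% with every replicate also reaching 80%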;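 further: 0% = neutral control wells and 100% = parthenolide positive control wells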
PvdQ inh: P. aeruginosa PvdQ acylase inhibition | purified PvdQ acylase, fluorescence plate reader | inhibition, % at 10 µM | hit rate 0.063% among 340,000; in the data active means inhibition above about 30%, passing the limit was not always enough;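 further: 0% = vehicle neutral wells and 100% = reference inhibitor wells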
Wnt act: activators of Wnt/beta-catenin signaling; Wnt/beta-catenin reporter cell assay, activator, plate reader; activation, % at 9.35 µM; hit rate 1.2% among 300,000; AID 743398; in the data active means activation above about 30%, passing the limit was not always enough;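 further: 0% = neutral control wells and 100% = positive control wells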
N-glyco inh: blocks N-linked glycosylation in D54 reporter cells. D54 ERlucT glycosylation luciferase reporter, 24 h; percent of 100 nM tunicamycin response. hit rate 0.23% among 360,000. reporter increase, % at 12.5 µM;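 active means mean luciferase reporter signal, scaled so untreated is 0 and the glycosylation-blocking control 100, at or above a set limit in every replicate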;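 further: luciferase carries N-glycosylation sites so blocking glycosylation raises the light; 0% = median of neutral control wells and 100% = median of 100 nM tunicamycin wells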
* marks the source's active call; other numbers are inactive results. A selection: hits, their analogues and other compounds. The true share with any hit is near 2.9%.

O=c1oc2cc(OCc3ccc(F)cc3F)ccc2cc1-c1ccccn1 was read as Vif inh 2.9, esBAF inh 45.3*, MITF act 71.9, PvdQ inh -32.2 and N-glyco inh 1.4.
CCC(=O)Nc1ccc2c(c1)ncn2C was read as Vif inh 19.4, esBAF inh -1.5, MITF act 1.6, PvdQ inh 7.8, Wnt act -2.2 and N-glyco inh 0.5.
Screening Nc1c(C(=O)NC2CCCC2)sc2nc(-c3cccs3)ccc12 returned Vif inh -10.7, MITF act 33.0, PvdQ inh 0.0 and N-glyco inh 3.0.
O=C(/C=C/c1ccccc1[N+](=O)[O-])NCc1ccc(Cl)cc1 was read as Vif inh -2.0, MITF act 0.0, PvdQ inh 1.0, Wnt act -6.3 and N-glyco inh -1.0.
Screening COc1ccccc1-c1cnc(C(O)c2ccc(C)cc2)[nH]1 (stereo unspecified) returned esBAF inh 54.6*, Wnt act 0.7 and N-glyco inh -3.5.
`COc1ccc2[nH]cc(/C=C/C(=O)c3ccccc3)c2c1` gave Vif inh -20.6, MITF act inconclusive, PvdQ inh -1.7, Wnt act 39.2* and N-glyco inh -6.3.
Screening CCc1ccccc1Nc1nc(N)nc(CSCC(=O)Nc2ccc(C)c(C)c2)n1 returned Vif inh -37.6, MITF act -8.4, PvdQ inh -12.5, Wnt act 57.3* and N-glyco inh -0.1.
`C[C@H]1CN([C@@H](C)CO)C(=O)c2c(c3ccccc3n2C)-c2ccccc2CO[C@@H]1CN(C)C(=O)C1CC1` gave esBAF inh -5.1.
`COc1ccc(/C=C2\SC(=S)N(CC(=O)OCC(=O)Nc3cc(Cl)cc(Cl)c3)C2=O)cc1` gave Vif inh -7.1, MITF act 4.6, PvdQ inh 2.6, Wnt act 37.8* and N-glyco inh -0.9.
COc1ccc(/C=N/NC(=O)c2ccoc2C)cc1COc1c(C)cccc1C was read as Vif inh -11.3, esBAF inh 50.0*, PvdQ inh -15.0, Wnt act 16.3 and N-glyco inh -12.4.
Screening O=C(Nc1ccc2c(c1)OCCO2)c1cccc(Cl)c1Cl returned Vif inh 0.5, esBAF inh 87.9*, PvdQ inh 13.6, Wnt act 15.0 and N-glyco inh -5.3.
Screening Cc1ccc2oc(C(=O)N(Cc3ccncc3)CC3CCCO3)c(C)c2c1 (stereo unspecified) returned Vif inh -10.6, esBAF inh 57.9*, MITF act 63.6, PvdQ inh -6.1, Wnt act 15.5 and N-glyco inh 0.2.
For CCOC(=O)C(c1nc2ccccc2[nH]1)n1c(-c2ccccn2)nc2ccccc21 (stereo unspecified) the results were Vif inh -8.3, esBAF inh 49.4*, Wnt act 1.3 and N-glyco inh -0.2.
`Cc1cc(C)n(-c2nc(-c3cccc(Cl)c3)cs2)n1` gave Vif inh 28.0, esBAF inh 49.0*, PvdQ inh -13.1, Wnt act -2.1 and N-glyco inh 1.4.
Screening COc1ccc(/C=C/C(=O)c2ccoc2)cc1 returned Vif inh 8.5, esBAF inh 33.2, MITF act 27.4, PvdQ inh 40.0* and N-glyco inh 1.6.
For O=C(Nc1ccc2ccccc2c1)c1ccccc1Cl the results were esBAF inh -5.5, Wnt act 43.9* and N-glyco inh -11.0.
Screening COc1cc(NCc2ccccc2)c2ncn(C(C)C)c2c1 returned Vif inh -13.1, esBAF inh 2.6, MITF act -14.8, PvdQ inh 4.7, Wnt act 3.0 and N-glyco inh -1.5.
Screening CN(C)CCNC(=O)c1cccc2nc3c(ccc4ccccc43)nc12 returned Vif inh -8.6, PvdQ inh -11.3, Wnt act 5.9 and N-glyco inh 56.3*.
`CN1CCc2c(sc(NC(=O)c3ccc4ccccc4c3)c2C(N)=O)C1` gave Vif inh -13.2, esBAF inh -15.2, MITF act 120.8*, PvdQ inh -4.5 and N-glyco inh -11.8.
For O=C(C[C@H]1C=C[C@H](NC(=O)c2ccc(F)cc2)[C@@H](CO)O1)NCc1ccncn1 the results were esBAF inh 4.7.
`CN1CCS/C1=C/C=C1\SC(=S)N(CC(=O)O)C1=O` gave Vif inh 46.9, esBAF inh -11.3, MITF act 8.7, PvdQ inh -2.8, Wnt act -2.5 and N-glyco inh 0.8.
Screening Cn1c(C(=O)NCCC2=CCCCC2)cc2c(=O)n3ccccc3nc21 returned Vif inh -7.8, esBAF inh 44.1*, MITF act 64.8, PvdQ inh -8.3 and N-glyco inh 1.7.
For Cc1ccccc1NC(=S)c1nc2ccccc2[nH]1 the results were Vif inh -1.0, esBAF inh 49.1*, MITF act 16.7, PvdQ inh 7.5, Wnt act -1.6 and N-glyco inh 4.7.
`N#Cc1c(NC(=O)c2ccncc2)sc2c1CCC2` gave Vif inh -5.3, MITF act 15.3, PvdQ inh 10.9, Wnt act 6.6 and N-glyco inh 2.2.
Screening O=C(COc1ccccc1)Nc1nnc(C23CC4CC(CC(C4)C2)C3)s1 returned Vif inh -1.6, esBAF inh 47.9*, PvdQ inh 0.6, Wnt act 23.5 and N-glyco inh -2.5.
Cc1nnc2ccc(N3CCCCC3)nn12 was read as Vif inh -11.2, esBAF inh 6.3, PvdQ inh -10.3, Wnt act -0.6 and N-glyco inh 5.5.
`COCCn1c(C)nnc1SCC(=O)Nc1ccccc1[N+](=O)[O-]` gave MITF act -7.9, PvdQ inh -11.2, Wnt act 51.1* and N-glyco inh 0.6.
CN(C)CC(=O)N[C@@H]1CC[C@H](CC(=O)NCCN2CCCCC2)O[C@@H]1CO was read as esBAF inh -0.3.
O=C(NCc1ccccc1C(F)(F)F)c1cccc2c1C(=O)c1ccc(N3CCC(N4CCCCC4)CC3)cc1S2(=O)=O was read as Vif inh 75.1*, esBAF inh -5.6, Wnt act -1.6 and N-glyco inh -20.6.
CC1(C(=O)OCc2cc(=O)n3cc(Br)ccc3n2)CC1(Cl)Cl (stereo unspecified) was read as Vif inh 1.3, esBAF inh 83.3*, MITF act inconclusive, PvdQ inh 7.1, Wnt act 6.1 and N-glyco inh -1.1.
Screening CN(C)c1ccc(C(CN)c2c[nH]c3ccccc23)cc1 (stereo unspecified) returned Vif inh 0.6, esBAF inh 39.4*, MITF act 14.8, PvdQ inh -8.9, Wnt act -8.0 and N-glyco inh -1.9.
Screening N#C/C(=C\c1c(Cl)cccc1Cl)c1nc2ccccc2[nH]1 returned Vif inh -3.3, esBAF inh 9.5, MITF act -6.1, PvdQ inh 4.5, Wnt act 1.3 and N-glyco inh -1.6.
